From PubChem BioAssay
B2AR arrestin: beta2AR (human) beta-arrestin recruitment activity | P07550 | beta-arrestin recruitment to beta2AR, cell-based reporter | Potency, µM (series often up to 46.1 µM), usual class: activators | actives 0.02% (n = 330,000); further: nearly all actives have a fitted effect of over 65% in size
Target sequence (P07550 whole entry, looked up): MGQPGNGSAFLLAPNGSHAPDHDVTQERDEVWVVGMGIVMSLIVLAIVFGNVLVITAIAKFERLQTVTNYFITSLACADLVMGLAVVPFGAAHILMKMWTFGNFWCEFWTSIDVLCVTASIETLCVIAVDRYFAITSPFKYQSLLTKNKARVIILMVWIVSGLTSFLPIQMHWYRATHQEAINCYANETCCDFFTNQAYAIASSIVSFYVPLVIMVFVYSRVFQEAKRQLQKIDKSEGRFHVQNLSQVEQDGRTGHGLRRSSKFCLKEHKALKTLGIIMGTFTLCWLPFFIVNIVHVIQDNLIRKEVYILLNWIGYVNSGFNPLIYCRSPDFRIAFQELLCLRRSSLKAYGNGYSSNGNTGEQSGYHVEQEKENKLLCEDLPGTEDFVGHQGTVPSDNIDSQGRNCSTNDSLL
Giardia killer: kills Giardia lamblia; activity change, % at 7.66 µM, hits read low; actives 0.15% (n = 340,000); Giardia lamblia trophozoite viability; in the data active means activity change below about -80%; inconclusive means between about -30% and that limit;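 further: parasites exposed to compound for two days anaerobically before the ATP read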
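ATP-content bioluminescence gauges trophozoite survival. Cells (100/well) receive compound and incubate anaerobically for 48 hrs at 37 deg C; detection reagent follows for 15-30 min at room temperature.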
p53 reactivator: re-activators of mutant p53 | H1299 p53-A138V BP100-luciferase reporter, luminescence, 24 h | Potency, µM (doses to about 92.2 µM), actives largely listed as activators | actives 0.063% (n = 320,000) | AID 504706; further: nearly all actives have a fitted effect of over 45% in size
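p53-null H1299 cells stably carrying temperature-sensitive p53-A138V and a BP100-luciferase reporter were pinned with compounds (4-point, 1:5 series) and held 24 hrs at 37 deg C. Luminescence was read 10 min after detection reagent.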
ClpP mod: qHTS Assay for Activators of ClpP; actives 1.9% (n = 340,000); Potency, µM (series often up to 57.5 µM); purified B. subtilis ClpP, FRET peptide cleavage, 20 min; ATP-dependent Clp protease proteolytic subunit (Bacillus subtilis (strain 168)), P80244; AID 651965, 2013; active means well fitted falling curve with a large enough effect; inconclusive means small, poorly fitted or top-dose-only effect; inactive means no such curve, though single readings can be large or run the other way; further: the source files actives as falling curves though it sought activators and does not explain the sign; nearly all actives have a fitted effect of over 65% in size
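ClpP 10 microg/mL final, pH 8 Tris/KCl buffer with BSA, glycerol, Tween-20; compound pinned in; FRET-FV substrate; RT 20 min; Ex320/Em430; ΔFRET vs ADEP 5.8 microM, DMSO, no enzyme.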
Mito fusion act: mitochondrial division inhibition or fusion activation | AID 485298 | actives 0.23% (n = 320,000) | Potency, µM (top dose mostly 46.1 µM), most hits filed as activators | S. cerevisiae fusion-defective mutant growth rescue, CellTiterGlo 48 h; further: nearly all actives have a fitted effect of over 45% in size
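Read-out: ATP-based luminescence (CellTiterGlo, 10 min ambient) reporting growth of fusion-defective ts yeast after 48 hours at 37C on glycerol/ethanol YPEG medium in the presence of compound.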
uPA generation: inhibitors of cell surface uPA generation. cell surface uPA generation assay, qHTS. Potency, µM (doses to about 38.3 µM), hits mostly inhibitors. actives 0.31% (n = 330,000). AID 540303; active means well fitted inhibition curve with a large enough effect; inconclusive means small, poorly fitted or top-dose-only effect; inactive means no such curve, though single readings can be large or run the other way; tested in mouse RAW 264.7 cells; further: nearly all actives have a fitted effect of over 55% in size
Each line names hits and unclear results; the compound was inactive in the other large screens. Only some compounds are listed: those with a hit (about 2.1% of all), similar ones and a draw of the others. Unless noted, the call rests on the fitted dose curve; in most records, active means well fitted curve in the direction sought with a large enough effect; inconclusive means small, poorly fitted or top-dose-only effect, or another doubt; inactive means no such curve, though single readings can be large; an effect the other way counts as inactive or inconclusive.

COC(=O)C1C[C@@H]2C3=C(C(=O)[C@@](C)(NC(=O)c4ccccc4)C3[C@H](C(=O)OC)C1)[C@H](C)n1c(=O)n(-c3ccccc3)c(=O)n12 (some centres undefined)	none (no result: B2AR arrestin, p53 reactivator, ClpP mod, Mito fusion act, uPA generation)
Cc1ccc(CSc2ccc(-c3ccc4c(c3)OCO4)nn2)cc1	ClpP mod 28µM
O=c1[nH]c2ccccc2cc1-c1noc(-c2cccnc2)n1	ClpP mod 32µM (no result: uPA generation)
CCCCn1c(N)c(N(CCOC)C(=O)c2ccc(-c3ccc(C(C)=O)cc3)o2)c(=O)[nH]c1=O	ClpP mod 32µM
CC1CN(C(=O)/C=C/c2ccc([N+](=O)[O-])s2)CC(C)O1 (centres undefined)	Giardia killer inconclusive, p53 reactivator inconclusive (no result: ClpP mod)
CCCCOC(=O)c1ccc(NC(=O)CSc2nc3c(c(=O)[nH]2)CCC3)cc1	none (no result: B2AR arrestin, Giardia killer, p53 reactivator, Mito fusion act, uPA generation)
CCc1ccc(-c2cc(C(=O)Nn3cnnc3)c3ccccc3n2)cc1	Giardia killer -100, uPA generation inconclusive
O=C(CC(NC(=O)c1ccccc1)c1ccccc1)OCc1nc(-c2cccc(Cl)c2)no1 (centres undefined)	none (no result: B2AR arrestin, Giardia killer, p53 reactivator, Mito fusion act, uPA generation)
CCCN(CCC)CCCNC(=O)c1nn(C)c2c1CS(=O)(=O)c1ccccc1-2	none (no result: B2AR arrestin, Giardia killer, p53 reactivator, Mito fusion act, uPA generation)
O=C(O)CCc1nn2c3ccccc3nc2n(CCN2CCCCC2)c1=O	ClpP mod 17.8µM
O=C(/C=C/c1ccc([N+](=O)[O-])s1)N1CCCC1	Giardia killer -87, uPA generation 11µM
Cc1cc(NC(c2nnc(-c3ccccc3)o2)c2ccccc2F)ccc1Br (centres undefined)	none (no result: B2AR arrestin, Giardia killer, p53 reactivator, Mito fusion act, uPA generation)
FC(F)(F)c1cc(-c2ccccc2)nc(NCC2CCCO2)n1 (centres undefined)	none
COCCn1c(-c2ccc(Cl)cc2Cl)nc2c(c(=O)c3ccccc3n2C)c1=O	ClpP mod 14µM
CC(C)C(c1nnnn1Cc1ccccc1)N(CCCO)Cc1cc2cc3c(cc2[nH]c1=O)OCO3 (centres undefined)	ClpP mod 32µM
O=[N+]([O-])c1cnc(Sc2ccncn2)s1	uPA generation 2.82µM
C/C(=N\Nc1nc2ccccc2[nH]1)c1ccccn1	p53 reactivator 8.91µM (no result: Giardia killer, ClpP mod, uPA generation)
CCCc1ccc(-c2cc(C(=O)NCCc3ccc(S(N)(=O)=O)cc3)c3ccccc3n2)cc1	ClpP mod 32µM (no result: uPA generation)
Cc1ccc(C)c(Nc2nc(-c3ccccc3)c3cc(Br)ccc3n2)c1	none (no result: B2AR arrestin, Giardia killer, p53 reactivator, Mito fusion act, uPA generation)
O=C1CCC(C(=O)N(CCO)Cc2ccccc2)CN1CCCN1CCOCC1 (centres undefined)	none
COCCn1c(=O)[nH]c2cc(C(=O)NCC3CCCO3)ccc2c1=O (centres undefined)	ClpP mod 28µM
Cc1cc(C)n(-c2nc(C)c(C)c(=O)n2CC(=O)Nc2cccc([N+](=O)[O-])c2)n1	none (no result: B2AR arrestin, Giardia killer, p53 reactivator, Mito fusion act, uPA generation)
CCCCNC(=S)N/N=C1\C(=O)c2cccc3cccc1c23	none
Cc1nnc(NCc2ccccc2)c2c1nnn2Cc1ccccc1Cl	none (no result: B2AR arrestin, Giardia killer, p53 reactivator, Mito fusion act, uPA generation)
O=C(NC1CCN(Cc2ccccc2)CC1)c1ccccc1Cl	none (no result: p53 reactivator)
C=CCn1c2ccccc2n2nc(C)c(=O)nc12	ClpP mod 22.4µM
CC(/C=C/c1ccccc1)=N\NC(N)=S	B2AR arrestin 8.9µM, p53 reactivator inconclusive
COC(=O)C1C(=O)C=C(N2CCOCC2)CC1(C)C (centres undefined)	ClpP mod 13µM
Cc1ccc(Cl)cc1NC(=O)CN1C(=O)C(C)(C)c2cc(S(=O)(=O)N3CCCCC3)ccc21	none (no result: B2AR arrestin, Giardia killer, p53 reactivator, Mito fusion act, uPA generation)
Cc1ccc(S(=O)(=O)NN2C(=O)c3ccccc3NC2(C)C)cc1	ClpP mod 16µM
COc1ccc([C@]23Cc4ccccc4C(O2)c2c(cc(C)n(Cc4ccccc4)c2=O)O3)cc1	none (no result: Giardia killer, p53 reactivator, ClpP mod, uPA generation)
Cc1cc(C)c(C#N)c(N2CCOCC2)n1	ClpP mod 25µM
COc1ccc2c(c1OC)CCC2=O	ClpP mod 28µM
NC(=O)c1ccc(NC(=O)C2CCN(S(=O)(=O)Cc3ccccc3)CC2)cc1	none (no result: B2AR arrestin, Giardia killer, p53 reactivator, Mito fusion act, uPA generation)
